Test results reported in ChEMBL document CHEMBL5308504, “Tm Shift (DSF) assay results for EUbOPEN Chemogenomics Library” (2023).

Each molecule was assayed against T1, Transcription intermediary factor 1-alpha (Homo sapiens) (UniProt O15164). Details: Compound concentration 20.0 uM, Protein concentration 2.0 uM, Result type QC Liability.
T1 sequence (whole entry): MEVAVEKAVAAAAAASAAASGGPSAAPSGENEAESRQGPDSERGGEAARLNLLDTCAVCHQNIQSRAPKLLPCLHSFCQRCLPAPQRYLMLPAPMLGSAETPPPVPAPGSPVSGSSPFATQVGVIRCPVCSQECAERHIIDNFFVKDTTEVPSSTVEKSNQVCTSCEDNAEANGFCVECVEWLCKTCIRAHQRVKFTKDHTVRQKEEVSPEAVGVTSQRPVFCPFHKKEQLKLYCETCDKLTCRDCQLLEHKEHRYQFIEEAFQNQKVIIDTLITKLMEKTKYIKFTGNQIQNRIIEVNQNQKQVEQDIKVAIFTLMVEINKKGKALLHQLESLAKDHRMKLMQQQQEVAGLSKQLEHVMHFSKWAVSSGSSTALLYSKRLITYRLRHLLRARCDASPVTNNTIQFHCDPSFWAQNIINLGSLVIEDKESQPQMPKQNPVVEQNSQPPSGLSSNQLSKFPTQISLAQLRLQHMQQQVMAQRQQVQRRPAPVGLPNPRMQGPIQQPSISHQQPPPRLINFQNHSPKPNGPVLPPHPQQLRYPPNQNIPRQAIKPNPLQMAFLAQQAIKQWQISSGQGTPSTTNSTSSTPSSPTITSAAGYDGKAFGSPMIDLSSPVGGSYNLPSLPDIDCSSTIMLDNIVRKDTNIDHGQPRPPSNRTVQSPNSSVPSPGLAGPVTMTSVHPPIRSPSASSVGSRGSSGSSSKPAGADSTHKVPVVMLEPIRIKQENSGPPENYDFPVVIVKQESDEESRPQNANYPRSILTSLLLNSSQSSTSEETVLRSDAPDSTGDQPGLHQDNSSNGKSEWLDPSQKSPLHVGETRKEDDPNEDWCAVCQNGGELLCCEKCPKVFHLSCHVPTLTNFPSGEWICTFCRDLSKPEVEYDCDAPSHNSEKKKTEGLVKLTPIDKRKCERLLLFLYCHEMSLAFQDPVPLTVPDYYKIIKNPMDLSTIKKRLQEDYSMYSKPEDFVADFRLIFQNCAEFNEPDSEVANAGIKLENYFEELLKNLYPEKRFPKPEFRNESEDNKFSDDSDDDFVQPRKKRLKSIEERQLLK

| SMILES | ΔTm [°C] |
| --- | --- |
| c1ccc2c(-c3coc4cc(-c5ccc(N6CCNCC6)cc5)cnc34)ccnc2c1 | -2.14 |
| Cc1cc(=O)oc2cc(NC(=O)[C@H](Cc3ccc(I)cc3)NC(=O)[C@H]3N[C@@H]4CC[C@H]3C4)ccc12 | 0.3 |
| Cc1cc([N+](=O)[O-])c(NS(=O)(=O)c2cccc(C(=O)O)c2)cc1-c1cccnc1 | -2.82 |
| COc1cc(-c2cc3ncccc3c(OC[C@H]3CNC(=O)C3)n2)cc(OC)c1OC1CCOCC1 | -2.27 |
| O=C(O)CCC/C=C\C[C@@H]1[C@@H](/C=C/[C@@H](O)COc2cccc(C(F)(F)F)c2)[C@H](O)C[C@@H]1O | -0.79 |
| CC(C)C[C@H](NC(=O)[C@@H](O)[C@H](N)Cc1ccccc1)C(=O)O | -0.82 |
| COCCCS(=O)(=O)c1cc(C)c(-c2ccc(F)c3c2CC[C@H]3Oc2ccc3c(c2)OC[C@H]3CC(=O)O)c(C)c1 | -0.22 |
| CP(C)(=O)c1ccc(CNC(=O)C2CCN(S(=O)(=O)c3cc(Cl)cc(Cl)c3)CC2)cc1 | 0.94 |
| CN(C)C(=O)Cn1cc(-c2nc([C@@](C)(c3ccc(-c4cnc(N)nc4)cc3)C3CC3)no2)cn1 | 0.31 |
| CSc1ccc(C(=O)/C=C/c2cc(C)c(OC(C)(C)C(=O)O)c(C)c2)cc1 | -3.46 |
| CCn1c(CNC(=O)c2ncc(C)nc2N)[n+](CC)c2ccc(C(=O)N(C)CCN(C)C)cc21 | -0.01 |
| CNC(=O)c1cccc(-c2ccc3c(N4CCOC[C@@H]4C)nc(N4CCOC[C@@H]4C)nc3n2)c1 | -1.47 |
| CC1CCN(C(=O)[C@H](CCn2cccc2C#N)NS(=O)(=O)c2cccc3[nH]ccc23)CC1 | 0.4 |
